In the supplement of paper PMC10849652:
About 7,900 targets were measured; listed, in parts, are those with a hit and a random draw of the rest. About 0.6% of all pairs of compound and target were hits. Values without a mark were called inactive.

What was measured:
Assay in all cases: log2 fold change, soluble protein after heating vs DMSO (PISA); higher = thermal stabilisation; K562 cells, 10 uM, 30 min; active = over 0.2 and 3.5 SD of the protein, either way, in both replicates (recomputed)
[1] = compound: CC1=C(C=C(C=C1)NC(=O)C2=CC(=CC=C2)C(C)(C)C#N)NC3=CC4=C(C=C3)N=CN(C4=O)C
In short: (§1)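 For each measurement, 10 μM compound was applied for 30 min to K562 cells at 2×10^6 cells/mL. Aliquots were heated for 3 min across 48°C-58°C, pooled, and extracted in PBS with 0.5% NP-40 at 4°C; the supernatant after 21,000xg for 90 min was soluble protein. This was quantified by TMTpro 16plex LC-MS/MS with channel sums equalised, and thermal stability was reported relative to control samples from duplicates, on a log2 fold-change scale.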

[2] = compound: CC1=C(C=C(C=C1)NC(=O)C2=CC(=CC=C2)N(C)C)NC(=O)C3=CC=C(C=C3)O
In short: as §1

[3] = compound: CC1=CC=C(C=C1)SC2=C3C=C(SC3=CN=C2)C(=O)N
In short: as §1

[4] = compound: CC1=NC(=CC=C1)C2=C(N=C(N2)C(C)(C)C)C3=CC4=NC=CN=C4C=C3
In short: as §1

Nexturastat A = compound: CCCCN(Cc1ccc(C(=O)NO)cc1)C(=O)Nc1ccccc1 [Nexturastat A]
In short: as §1

vemurafenib = compound: CCCS(=O)(=O)Nc1ccc(F)c(C(=O)c2c[nH]c3ncc(-c4ccc(Cl)cc4)cc23)c1F [vemurafenib]
In short: as §1

[5] = compound: CCCS(=O)(=O)Nc1ccc(F)c(C(=O)c2c[nH]c3ncc(Cl)cc23)c1F
In short: as §1

[6] = compound: CCCc1cc(C)[nH]c(=O)c1CNC(=O)c1cc(-c2ccnc(N3CCN(C)CC3)c2)cc2c1cnn2C(C)C
In short: as §1

givinostat = compound: CCN(CC)Cc1ccc2cc(COC(=O)Nc3ccc(C(=O)NO)cc3)ccc2c1 [givinostat]
In short: as §1

barasertib = compound: CCN(CCCOc1ccc2c(Nc3cc(CC(=O)Nc4cccc(F)c4)[nH]n3)ncnc2c1)CCOP(=O)(O)O [barasertib]
In short: as §1

[7] = compound: CC[C@@H]1C(=O)N(C)c2cnc(Nc3ccc(C(=O)NC4CCN(C)CC4)cc3OC)nc2N1C1CCCC1
In short: as §1

volasertib = compound: CC[C@@H]1C(=O)N(C)c2cnc(Nc3ccc(C(=O)N[C@H]4CC[C@H](N5CCN(CC6CC6)CC5)CC4)cc3OC)nc2N1C(C)C [volasertib]
In short: as §1

[8] = compound: CC[C@H](C)N1C=C(C2=C(C=C(C=C21)C3=CN=C(C=C3)N4CCNCC4)C(=O)NCC5=C(C=C(NC5=O)C)C)C
In short: as §1

epoxomicin = compound: CC[C@H](C)[C@@H](C(=O)N[C@@H]([C@@H](C)O)C(=O)N[C@@H](CC(C)C)C(=O)[C@]1(CO1)C)NC(=O)[C@H]([C@@H](C)CC)N(C)C(=O)C [epoxomicin]
In short: as §1

[9] = compound: CCn1c(C(=O)N(C2CC2)C2CC2)cc2c3c(ncn3C)c(Nc3cc(C)n(C)n3)nc21
In short: as §1

[10] = compound: CCn1cc(-c2ccnc3[nH]c(-c4cccc(CN(C)C)c4)cc23)c(-c2ccc(NC(=O)N(C)C)cc2)n1
In short: as §1

[11] = compound: CN(C)CC(=O)Nc1ccc2[nH]c(=O)c3ccccc3c2c1
In short: as §1

rosiglitazone = compound: CN(CCOC1=CC=C(C=C1)C[C@H]2C(=O)NC(=O)S2)C3=CC=CC=N3 (racemic) [rosiglitazone]
In short: as §1

[12] = compound: CN1C2=C(C3=C1C(=O)N(N=C3)CC4=CC(=CC=C4)N)SC(=C2)S(=O)C
In short: as §1

[13] = compound: CN1CCC(CNc2ccc3ncc(-c4cccc(OC(F)(F)F)c4)n3n2)CC1
In short: as §1

Chain of UniProt P57740 (P57740 whole entry, looked up): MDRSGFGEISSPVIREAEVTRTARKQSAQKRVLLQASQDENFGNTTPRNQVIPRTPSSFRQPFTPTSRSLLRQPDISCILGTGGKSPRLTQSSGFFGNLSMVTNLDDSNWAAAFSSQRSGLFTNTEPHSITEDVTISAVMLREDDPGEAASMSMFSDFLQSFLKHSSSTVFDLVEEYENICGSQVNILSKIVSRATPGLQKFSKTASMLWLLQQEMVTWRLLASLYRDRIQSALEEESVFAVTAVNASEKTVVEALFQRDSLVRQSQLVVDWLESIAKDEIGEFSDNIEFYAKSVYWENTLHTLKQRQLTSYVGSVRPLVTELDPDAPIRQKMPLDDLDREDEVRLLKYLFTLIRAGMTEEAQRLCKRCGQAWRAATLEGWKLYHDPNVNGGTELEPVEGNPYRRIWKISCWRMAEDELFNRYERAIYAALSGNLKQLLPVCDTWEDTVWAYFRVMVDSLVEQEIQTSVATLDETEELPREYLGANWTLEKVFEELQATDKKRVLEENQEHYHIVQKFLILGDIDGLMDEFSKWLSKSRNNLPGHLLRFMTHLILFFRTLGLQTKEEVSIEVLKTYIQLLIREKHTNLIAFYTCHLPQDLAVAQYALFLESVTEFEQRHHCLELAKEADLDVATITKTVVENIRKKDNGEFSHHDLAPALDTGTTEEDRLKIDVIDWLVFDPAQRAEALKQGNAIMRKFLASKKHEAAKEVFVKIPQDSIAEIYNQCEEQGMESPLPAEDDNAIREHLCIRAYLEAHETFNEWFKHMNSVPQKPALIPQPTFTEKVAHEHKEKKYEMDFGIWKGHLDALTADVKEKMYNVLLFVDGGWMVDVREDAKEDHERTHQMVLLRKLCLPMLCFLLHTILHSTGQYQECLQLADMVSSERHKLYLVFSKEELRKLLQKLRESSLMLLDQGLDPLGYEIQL
Chain of UniProt Q8NBF2 (Q8NBF2 whole entry, looked up): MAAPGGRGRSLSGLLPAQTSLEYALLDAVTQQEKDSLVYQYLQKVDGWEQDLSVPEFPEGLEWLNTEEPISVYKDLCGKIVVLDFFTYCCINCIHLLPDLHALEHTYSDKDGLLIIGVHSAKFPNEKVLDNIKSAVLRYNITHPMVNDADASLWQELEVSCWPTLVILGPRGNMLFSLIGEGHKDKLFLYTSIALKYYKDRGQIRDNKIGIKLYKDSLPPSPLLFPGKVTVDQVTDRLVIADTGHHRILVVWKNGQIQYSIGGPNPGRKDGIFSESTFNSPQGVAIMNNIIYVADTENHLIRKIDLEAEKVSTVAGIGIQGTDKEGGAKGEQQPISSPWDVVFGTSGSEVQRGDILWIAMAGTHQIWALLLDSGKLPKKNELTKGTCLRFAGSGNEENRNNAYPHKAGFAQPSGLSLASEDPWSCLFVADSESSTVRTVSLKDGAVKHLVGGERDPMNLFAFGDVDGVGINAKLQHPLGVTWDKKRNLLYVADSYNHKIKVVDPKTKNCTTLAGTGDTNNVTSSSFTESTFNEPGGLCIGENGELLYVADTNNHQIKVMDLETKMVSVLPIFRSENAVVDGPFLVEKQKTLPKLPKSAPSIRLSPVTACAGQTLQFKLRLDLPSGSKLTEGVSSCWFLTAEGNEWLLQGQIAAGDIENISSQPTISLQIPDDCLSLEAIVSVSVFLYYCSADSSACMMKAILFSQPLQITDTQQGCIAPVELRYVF
Chain of UniProt P51948 (P51948 whole entry, looked up): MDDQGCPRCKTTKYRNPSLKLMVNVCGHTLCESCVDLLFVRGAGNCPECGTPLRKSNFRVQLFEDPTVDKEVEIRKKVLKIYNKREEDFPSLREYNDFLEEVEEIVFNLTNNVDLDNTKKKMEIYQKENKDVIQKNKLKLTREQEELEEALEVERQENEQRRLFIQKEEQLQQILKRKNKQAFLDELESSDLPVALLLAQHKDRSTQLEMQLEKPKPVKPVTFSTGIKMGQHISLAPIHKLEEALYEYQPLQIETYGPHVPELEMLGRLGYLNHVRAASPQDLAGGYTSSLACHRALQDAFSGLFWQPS
Chain of UniProt Q14149 (Q14149 whole entry, looked up): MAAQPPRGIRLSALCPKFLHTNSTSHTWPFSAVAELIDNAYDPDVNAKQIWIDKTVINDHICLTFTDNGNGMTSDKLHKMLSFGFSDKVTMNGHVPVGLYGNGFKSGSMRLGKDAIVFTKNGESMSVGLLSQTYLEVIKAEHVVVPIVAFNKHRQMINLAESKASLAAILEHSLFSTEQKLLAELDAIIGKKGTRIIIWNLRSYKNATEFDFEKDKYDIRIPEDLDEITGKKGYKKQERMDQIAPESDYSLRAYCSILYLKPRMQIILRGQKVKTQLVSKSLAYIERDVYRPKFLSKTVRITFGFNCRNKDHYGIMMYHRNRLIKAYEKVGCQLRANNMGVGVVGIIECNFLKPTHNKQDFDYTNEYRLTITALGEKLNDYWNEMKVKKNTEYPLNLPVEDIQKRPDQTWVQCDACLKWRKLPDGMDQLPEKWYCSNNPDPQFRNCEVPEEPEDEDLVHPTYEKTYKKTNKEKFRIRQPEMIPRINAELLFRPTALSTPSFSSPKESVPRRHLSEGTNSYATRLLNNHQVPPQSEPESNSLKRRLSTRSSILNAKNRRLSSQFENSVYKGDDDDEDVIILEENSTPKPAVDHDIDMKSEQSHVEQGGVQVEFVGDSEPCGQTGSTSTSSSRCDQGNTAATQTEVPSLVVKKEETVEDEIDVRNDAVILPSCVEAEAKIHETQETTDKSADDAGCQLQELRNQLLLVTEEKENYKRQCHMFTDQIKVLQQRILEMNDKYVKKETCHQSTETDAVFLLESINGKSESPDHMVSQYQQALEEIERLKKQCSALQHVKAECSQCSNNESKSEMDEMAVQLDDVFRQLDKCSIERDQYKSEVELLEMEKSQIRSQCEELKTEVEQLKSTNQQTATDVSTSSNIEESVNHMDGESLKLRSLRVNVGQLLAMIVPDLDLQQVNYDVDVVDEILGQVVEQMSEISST
Chain of UniProt Q7L1V2 (Q7L1V2 whole entry, looked up): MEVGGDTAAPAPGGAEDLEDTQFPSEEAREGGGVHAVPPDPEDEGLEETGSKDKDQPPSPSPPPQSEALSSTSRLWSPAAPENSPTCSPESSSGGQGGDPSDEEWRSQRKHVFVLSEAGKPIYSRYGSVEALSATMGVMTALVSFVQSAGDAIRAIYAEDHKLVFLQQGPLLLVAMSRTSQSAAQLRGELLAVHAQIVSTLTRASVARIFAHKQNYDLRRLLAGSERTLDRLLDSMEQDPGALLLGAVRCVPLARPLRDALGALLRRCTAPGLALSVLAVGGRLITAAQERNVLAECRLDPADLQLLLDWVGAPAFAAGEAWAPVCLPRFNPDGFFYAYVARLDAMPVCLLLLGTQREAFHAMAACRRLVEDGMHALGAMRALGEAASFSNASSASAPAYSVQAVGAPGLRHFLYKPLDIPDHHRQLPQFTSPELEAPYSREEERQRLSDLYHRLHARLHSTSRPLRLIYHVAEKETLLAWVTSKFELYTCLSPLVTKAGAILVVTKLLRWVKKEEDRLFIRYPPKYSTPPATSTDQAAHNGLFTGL
Chain of UniProt Q9BUB5 (Q9BUB5 whole entry, looked up): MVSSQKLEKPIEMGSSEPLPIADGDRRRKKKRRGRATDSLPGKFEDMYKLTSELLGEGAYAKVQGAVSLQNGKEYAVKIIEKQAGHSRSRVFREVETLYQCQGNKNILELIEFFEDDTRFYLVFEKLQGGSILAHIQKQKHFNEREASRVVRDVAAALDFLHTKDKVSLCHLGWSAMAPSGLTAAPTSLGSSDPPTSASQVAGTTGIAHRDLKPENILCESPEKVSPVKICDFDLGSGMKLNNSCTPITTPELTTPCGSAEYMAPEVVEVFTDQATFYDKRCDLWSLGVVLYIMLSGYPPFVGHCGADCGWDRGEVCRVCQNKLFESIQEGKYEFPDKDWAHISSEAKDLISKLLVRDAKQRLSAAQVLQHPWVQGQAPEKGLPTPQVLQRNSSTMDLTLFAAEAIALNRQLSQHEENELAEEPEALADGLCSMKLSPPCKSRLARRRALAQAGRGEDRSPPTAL
Chain of UniProt Q9HAN9 (Q9HAN9 whole entry, looked up): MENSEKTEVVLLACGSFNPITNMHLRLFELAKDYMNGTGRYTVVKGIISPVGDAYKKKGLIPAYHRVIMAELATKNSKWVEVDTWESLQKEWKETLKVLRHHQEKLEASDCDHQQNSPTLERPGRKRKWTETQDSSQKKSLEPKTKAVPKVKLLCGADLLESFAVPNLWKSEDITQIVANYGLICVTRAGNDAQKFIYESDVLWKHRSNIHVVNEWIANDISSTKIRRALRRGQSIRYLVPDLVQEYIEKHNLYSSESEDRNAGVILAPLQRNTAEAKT
Chain of UniProt O15460 (O15460 whole entry, looked up): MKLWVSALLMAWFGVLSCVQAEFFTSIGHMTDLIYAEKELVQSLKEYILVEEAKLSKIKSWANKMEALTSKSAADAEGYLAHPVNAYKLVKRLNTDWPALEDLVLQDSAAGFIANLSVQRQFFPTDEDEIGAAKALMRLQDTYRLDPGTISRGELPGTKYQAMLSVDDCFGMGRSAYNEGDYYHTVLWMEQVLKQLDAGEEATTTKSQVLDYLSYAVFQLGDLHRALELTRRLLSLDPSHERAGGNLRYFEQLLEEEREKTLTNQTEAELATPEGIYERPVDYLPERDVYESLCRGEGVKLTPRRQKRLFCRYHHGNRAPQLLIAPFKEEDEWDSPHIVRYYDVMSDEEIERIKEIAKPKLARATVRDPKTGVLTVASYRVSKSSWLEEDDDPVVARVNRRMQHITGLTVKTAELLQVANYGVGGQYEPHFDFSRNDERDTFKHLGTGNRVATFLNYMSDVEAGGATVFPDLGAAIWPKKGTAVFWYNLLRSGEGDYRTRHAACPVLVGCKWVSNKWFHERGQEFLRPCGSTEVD
Chain of UniProt O43181 (O43181 whole entry, looked up): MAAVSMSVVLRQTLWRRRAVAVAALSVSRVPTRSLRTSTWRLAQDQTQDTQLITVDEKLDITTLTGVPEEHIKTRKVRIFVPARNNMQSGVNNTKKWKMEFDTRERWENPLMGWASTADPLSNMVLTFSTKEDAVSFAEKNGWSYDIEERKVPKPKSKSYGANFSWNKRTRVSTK

| Target | log2 fold change [1] | log2 fold change [2] | log2 fold change [3] | log2 fold change [4] | log2 fold change (Nexturastat A) | log2 fold change (vemurafenib) | log2 fold change [5] | log2 fold change [6] | log2 fold change (givinostat) | log2 fold change (barasertib) | log2 fold change [7] | log2 fold change (volasertib) | log2 fold change [8] | log2 fold change (epoxomicin) | log2 fold change [9] | log2 fold change [10] | log2 fold change [11] | log2 fold change (rosiglitazone) | log2 fold change [12] | log2 fold change [13] |
| --- | --- | --- | --- | --- | --- | --- | --- | --- | --- | --- | --- | --- | --- | --- | --- | --- | --- | --- | --- | --- |
| NASP (UniProt P49321) | 0.012 | -0.033 | 0 | 0.009 | -0.058 | 0.037 | 0.038 | -0.006 | 0.001 | 0.027 | -0.118 | -0.277 (active) | 0.049 | 0.046 | 0.035 | -0.03 | 0.004 | 0.029 | -0.061 | -0.051 |
| MRPS10 (UniProt P82664) | 0.018 | 0 | 0 | -0.03 | 0.097 | -0.002 | 0.006 | -0.046 | 0.063 | -0.051 | 0.02 | 0.027 | 0.088 | -0.022 | -0.021 | 0.045 | 0.085 | 0.003 | 0.066 | 0.068 |
| NMNAT1 (UniProt Q9HAN9) | -0.079 | 0.006 | -0.09 | -0.196 | 0.132 | -0.162 | -0.139 | 0.178 | 0.042 | -0.064 | 0.302 | 0.161 | -0.007 | -0.168 | -0.06 | 0.098 | -0.092 | -0.126 | 0.228 | 0.053 |
| NUP205 (UniProt Q92621) | 0.009 | 0.018 | 0.002 | 0.075 | 0.151 | 0.059 | 0.084 | -0.016 | 0.076 | 0.044 | -0.108 | -0.35 (active) | 0.079 | -0.071 | -0.036 | -0.013 | 0.032 | 0.041 | -0.041 | -0.233 (active) |
| NIPSNAP2 (UniProt O75323) | 0.06 | -0.044 | 0.055 | 0 | -0.072 | 0.06 | 0.029 | 0.007 | -0.081 | 0.019 | 0.043 | 0.009 | -0.003 | 0.07 | 0.009 | -0.115 | -0.041 | 0.005 | -0.083 | 0.028 |
| MON1B (UniProt Q7L1V2) | 0.064 | -0.003 | 0.071 | 0.019 | -0.058 | -0.005 | 0.032 | -0.036 | 0.024 | 0.005 | -0.002 | -0.183 | -0.021 | -0.028 | -0.025 | 0.013 | -0.024 | 0.016 | -0.011 | -0.377 (active) |
| NA, A0A096LPI6 | -0.018 | 0.032 | 0.051 | 0.039 | -0.093 | 0.008 | 0.052 | -0.033 | -0.055 | -0.003 | 0.023 | 0.044 | -0.056 | -0.017 | 0.042 | 0.029 | -0.002 | -0.019 | -0.03 | 0.016 |
| NHLRC2 (UniProt Q8NBF2) | -0.06 | 0.225 | -0.014 | -0.014 | -0.055 | -0.053 | -0.048 | -0.076 | -0.006 | -0.004 | 0.024 | 0.029 | -0.026 | -0.06 | -0.037 | -0.109 | 0.003 | 0.01 | -0.064 | -0.272 (active) |
| MORC3 (UniProt Q14149) | -0.02 | -0.06 | -0.025 | 0.059 | -0.296 | 0.095 | 0.032 | 0.11 | -0.193 | 0.102 | -0.141 | -0.509 (active) | 0.086 | 0.125 | -0.02 | -0.027 | 0.071 | 0.084 | -0.058 | -0.017 |
| MKNK1 (UniProt Q9BUB5) | -0.008 | -0.051 | 0.03 | 0.115 | -0.094 | 0.021 | 0.035 | 0.022 | 0.012 | 0.033 | -0.148 | -0.183 | -0.025 | 0.018 | -0.023 | -0.101 | 0.009 | 0.036 | -0.095 | -0.006 |
| NUP107 (UniProt P57740) | -0.035 | 0.085 | 0.117 | 0.012 | 0.17 | 0.1 | 0.219 | -0.031 | 0.011 | 0.017 | 0.038 | -0.182 | 0.106 | -0.053 | -0.069 | 0.169 | -0.048 | 0.057 | 0.053 | 0.628 (active) |
| OSBPL8 (UniProt Q9BZF1) | 0.209 | 0.011 | 0.009 | -0.027 | 0.109 | 0.074 | 0.035 | 0.309 | -0.03 | 0.094 | -0.068 | -0.026 | 0.062 | -0.118 | 0.271 | 0.061 | 0.055 | 0.031 | 0.09 | -0.114 |
| P4HA2 (UniProt O15460) | -0.038 | -0.014 | 0.033 | -0.102 | 0.402 | -0.093 | -0.038 | 0.043 | 0.058 | 0.101 | 0.08 | -0.012 | -0.006 | -0.257 | -0.038 | 0.138 | -0.036 | -0.126 | 0.112 | 0.118 |
| NDUFS4 (UniProt O43181) | 0.03 | 0.024 | -0.069 | -0.033 | 0.032 | -0.061 | -0.06 | -0.033 | -0.083 | -0.062 | 0.052 | 0.074 | -0.037 | -0.025 | -0.007 | 0.071 | -0.079 | -0.046 | 0.033 | -0.013 |
| MNAT1 (UniProt P51948) | 0.004 | -0.006 | 0.001 | 0.001 | 0.043 | -0.006 | 0.039 | -0.037 | 0.069 | -0.003 | 0.029 | -0.027 | -0.029 | -0.057 | -0.006 | 0.015 | 0.032 | -0.027 | -0.011 | 0.015 |
